Data on 16 compounds can be found in PubChem BioAssay (NCATS).

Inconclusive results are not listed. Unmarked numbers belong to inactive results. Active and inactive are the calls of the source. Calls follow the shape of the dose curve; as a rule, active = well fitted curve in the direction sought with a large enough effect; inconclusive = small, poorly fitted or top-dose-only effect, or another doubt; inactive = no such curve, though single readings can be large; an effect the other way counts as inactive or inconclusive.

The nature of experiment [1]: Quantitative highthroughput screen to assess conditional lethalithy of NOMO1 cells grown in RPMI1640 with untreated serum (RPMI+s) (AID 1963876). Also: nearly all actives have a fitted effect of over 35% in size.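 As to viability: 100% = DMSO wells and 0% = empty wells without cells.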 Summed up:
(§1)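 Each medium arm—HPLM with 10% dialyzed FBS, or RPMI1640 with 5 mM glucose and 10% untreated or dialyzed FBS—was screened against an 11-point, 3-fold compound titration for 48 h at 37 °C, with CellTiter-Glo luminescence as endpoint.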

A short description of experiment [2]: Quantitative highthroughput screen to assess conditional lethalithy of NOMO1 cells grown in RPMI1640 with dialyzed fetal bovine serum (RPMI+ds) (AID 1963877). Also: nearly all actives have a fitted effect of over 30% in size.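 As to viability: series mostly up to about 46 µM; 100% = DMSO control wells and 0% = empty wells.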 In short, it runs like this:
as §1

Experiment [3] in a line: Quantitative highthroughput screen to assess conditional lethalithy of NOMO1 cells grown in Human Plasma-Like Medium with dialyzed fetal bovine serum (HPLM+ds) (AID 1963878). Also: nearly all actives have a fitted effect of over 35% in size.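 As to viability: 100% = DMSO wells and 0% = empty wells on each plate.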 Summed up: as §1
Experiment [4] can be described thus: Quantitative highthroughput screen to assess conditional lethalithy of P12 Ichikawa cells grown in Human Plasma-Like Medium with dialyzed fetal bovine serum (HPLM+ds) (AID 1963879). Also: nearly all actives have a fitted effect of over 35% in size. As to viability: series mostly up to about 46 µM. The note with it: Potency: viability. Summed up:
as §1

A short description of experiment [5]: Quantitative highthroughput screen to assess conditional lethalithy of P12 Ichikawa cells grown in RPMI1640 with dialyzed fetal bovine serum (RPMI+ds) (AID 1963880). Also: nearly all actives have a fitted effect of over 35% in size.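 As to viability: 100% = DMSO wells and 0% = empty wells on each plate.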 The note with it: Potency: P12-Ichikawa viability. Summed up: as §1
Experiment [6] can be described thus: Quantitative highthroughput screen to assess conditional lethalithy of P12 Ichikawa cells grown in RPMI1640 with untreated serum (RPMI+s) (AID 1963881). Also: nearly all actives have a fitted effect of over 35% in size.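 As to viability: series mostly up to about 46 µM; 100% = DMSO wells and 0% = empty wells without cells.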 The note with it: Potency: viability. In short, it runs like this:
as §1

A short description of experiment [7]: Quantitative highthroughput screen to assess conditional lethalithy of SEM cells grown in Human Plasma-Like Medium with dialyzed fetal bovine serum (HPLM+ds) (AID 1963882). Also: nearly all actives have a fitted effect of over 35% in size. As to viability: series mostly up to about 46 µM. Summed up: as §1
Experiment [8] in a line: Quantitative highthroughput screen to assess conditional lethalithy of SEM cells grown in RPMI1640 with unreated serum (RPMI+s) (AID 1963883). Also: nearly all actives have a fitted effect of over 35% in size.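 As to viability: 100% = DMSO wells and 0% = empty wells without cells.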 Summed up:
as §1

The nature of experiment [9]: Quantitative highthroughput screen to assess conditional lethalithy of SEM cells grown in RPMI1640 with dialyzed fetal bovine serum (RPMI+ds) (AID 1963884). Also: nearly all actives have a fitted effect of over 35% in size.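 As to viability: series mostly up to about 46 µM; 100% = DMSO control wells and 0% = empty wells without cells.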 In short, it runs like this:
as §1

Experiment [10] is described as follows: Cellular viability qHTS for adrenocortical cancer (ACC) cell line SW-13 (AID 1963989). Also: nearly all actives have a fitted effect of over 65% in size.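 As to activity (max response): cells grown in serum-free medium with ITS supplement; % is scaled to controls: 0 for no effect and ±100 for the full control effect.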 The note with it: SW-13 ACC cells viability, CellTiter-Glo, 48 h; activity (max response): active compounds read low. In short, it runs like this:
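SW-13 cells in ITS-supplemented serum-free DMEM were plated overnight, then exposed for 48 h at 37C to compound titrations (up to 46 uM final). Viability was read by CellTiter-Glo luminescence; four-parameter logistic fits gave IC50 and efficacy.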
Background: In qHTS, concentration-response curves come from the screen itself.
Potency is read from the fitted curve at half-maximal effect.

As to `CN(C)CCCC1(c2ccc(F)cc2)OCc2cc(C#N)ccc21` (stereo unspecified), the Potency entry in experiment [1], in experiment [2], in experiment [3], in experiment [4], in experiment [5] and in [6] was “inactive” each time. For the same compound, the Potency entry in [7], in experiment [8] and in experiment [9] was “inactive” throughout.

Turning to `COc1ccnc2[nH]cc(C(=O)C(=O)N3CCN(C(=O)c4ccccc4)C[C@@H]3C)c12`, the Potency entry in experiment [1], in [2], in [3], in experiment [4], in experiment [5] and in experiment [6] was “inactive” throughout. Besides, the Potency result in [7], in experiment [8] and in [9] was “inactive” in each case.

For the compound `Cc1c(O)cccc1C(=O)N[C@@H](CSc1ccccc1)[C@H](O)CN1C[C@H]2CCCC[C@@H]2C[C@@H]1C(=O)NC(C)(C)C`, the Potency result in experiment [1], in experiment [2], in experiment [3], in experiment [4], in experiment [5] and in [6] was “inactive” in each case. Moreover, the Potency entry in experiment [7], in experiment [8] and in experiment [9] was “inactive” each time.

`CCOc1cc2ncc(C#N)c(Nc3ccc(F)c(Cl)c3)c2cc1NC(=O)C=CCN(C)C`: the Potency in experiment [1] is 16600 nM (active); in [2], 7430 nM (active); in experiment [3], 4690 nM (active); in experiment [4], 3720 nM (active); in [5], 5260 nM (active); in experiment [6], 5260 nM (active). In addition, the Potency in experiment [7] is 1320 nM (active); in experiment [8] it was 418 nM (active); in experiment [9], 743 nM (active).

For the compound `CC(C)(O)[C@H]1CC[C@@](C)([C@H]2[C@@H](O)C[C@@]3(C)[C@@H]4C[C@H](O[C@@H]5O[C@H](CO)[C@@H](O)[C@H](O)[C@@H]5O)[C@H]5C(C)(C)[C@@H](O[C@@H]6OC[C@@H](O)[C@H](O)[C@@H]6O)CC[C@@]56C[C@@]46CC[C@]23C)O1`, the Potency result in [1], in experiment [2], in experiment [3], in experiment [4], in experiment [5] and in [6] was “inactive” each time. Moreover, the Potency result in experiment [7], in experiment [8] and in experiment [9] was “inactive” in each case.

As for `Cc1ccc2c(c1)C(=O)[C@]1(O)CCN(c3ccccc3)C1=N2`, the Potency entry in experiment [1], in [2], in [3], in [4], in experiment [5] and in experiment [6] was “inactive” throughout. Further, the Potency result in [7], in [8] and in [9] was “inactive” throughout.

As to `C[C@H](NC(=O)C(C#N)=Cc1cccc(Br)n1)c1ccccc1`, the Potency in [1] is 2640 nM (active); in experiment [2] it was 3320 nM (active); in experiment [3], 1870 nM (active); in experiment [4], 1480 nM (active); in experiment [5], 2350 nM (active); in [6] it was 2350 nM (active). The values for the Potency in experiment [7], in experiment [8] and in experiment [9] were 1320 nM (active), 935 nM (active) and 1320 nM (active), respectively.

Consider `O=C(C=CC#Cc1cccc(NS(=O)(=O)c2ccccc2)c1)NO`, for which the Potency was 3720 nM (active) in experiment [1]; 3320 nM (active) in [2]; 3320 nM (active) in experiment [3]; 2350 nM (active) in experiment [4]; 2090 nM (active) in experiment [5]; 2090 nM (active) in experiment [6]. Besides, the Potency is 2640 nM (active) in experiment [7], 2960 nM (active) in experiment [8] and 2350 nM (active) in experiment [9].

`CCCCCCCCCCCCCCCC(=O)OC[C@@H](NC(=O)C(Cl)Cl)[C@H](O)c1ccc([N+](=O)[O-])cc1`: the Potency result in [1], in [2], in experiment [3], in [4], in [5] and in [6] was “inactive” in each case. Moreover, the Potency entry in [7], in experiment [8] and in experiment [9] was “inactive” in each case.

`COc1ccc(CC2=NN3C([C@@H](CCc4ccccc4)[C@@H](C)O)=NC(C)C3C(=O)N2)cc1OC` (stereo partly specified): the Potency entry in experiment [1], in [2], in [3], in experiment [4], in [5] and in [6] was “inactive” in each case. In addition, the Potency result in [7], in experiment [8] and in experiment [9] was “inactive” in each case. Also, the activity (max response) in [10] is 3.98%.

On to `N#CC(c1ccnc(NCCc2cccnc2)n1)c1nc2ccccc2s1` (stereo unspecified), for which the Potency result in experiment [1], in experiment [2], in experiment [3], in experiment [4], in experiment [5] and in experiment [6] was “inactive” throughout. The Potency result in experiment [7], in [8] and in experiment [9] was “inactive” each time. Further, the Potency in experiment [10] is 25100 nM (active).

With `O=C1c2c(O)cccc2[C@@H]([C@@H]2O[C@H](CO)[C@@H](O)[C@H](O)[C@H]2O)c2cc(CO)cc(O)c21`, the Potency result in experiment [1], in experiment [2], in [3], in experiment [4], in [5] and in experiment [6] was “inactive” each time. The Potency entry in [7], in experiment [8] and in experiment [9] was “inactive” in each case.

For the compound `CN(CC=CC#CC(C)(C)C)Cc1cccc2ccccc12`, the Potency result in experiment [1], in [2], in experiment [3], in [4], in [5] and in experiment [6] was “inactive” each time. Moreover, the Potency result in [7], in [8] and in [9] was “inactive” each time.

For the compound `CCC[C@@H](NC(=O)[C@@H]1[C@H]2CCC[C@@H]2CN1C(=O)[C@@H](NC(=O)[C@@H](NC(=O)c1cnccn1)C1CCCCC1)C(C)(C)C)C(=O)C(=O)NC1CC1`, the Potency entry in [1], in [2], in [3], in experiment [4], in [5] and in experiment [6] was “inactive” throughout. The Potency entry in [7], in experiment [8] and in experiment [9] was “inactive” in each case.

Turning to `C[C@]12CC[C@@H]3c4ccc(O)cc4CC[C@H]3[C@H]1C[C@@H](O)[C@H]2O`, the Potency entry in [1], in experiment [2], in [3], in [4], in experiment [5] and in experiment [6] was “inactive” throughout. Further, the Potency entry in experiment [7], in experiment [8] and in experiment [9] was “inactive” in each case.

Take `CC(NCc1ccc2c(c1)nc(NC(=O)c1ccc(-c3cn[nH]c3)s1)n2CC(C)(C)O)C(C)(C)C` (stereo unspecified): the Potency is 2640 nM (active) in experiment [1]; 2640 nM (active) in experiment [2]; 1480 nM (active) in experiment [3]; 2350 nM (active) in [4]; 2640 nM (active) in experiment [5]; 2640 nM (active) in [6]. For the same compound, the Potency in [7] was 26.4 nM (active); in [8] it was 41.8 nM (active); in experiment [9] it was 18.7 nM (active).
